Assay results as given in PubChem BioAssay (NCI).
The panel holds about 83,000 compounds, 20% with a hit somewhere; the sample as a whole holds those more often.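 For each line, cells grew in 96-well plates with the test compound present at a single concentration for 48 hours.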 Activity calls are given as the source filed them. How the source made its calls: active means growth percent below 10; inactive means the rest.

Columns and labels:
Assay in all cases: NCI-60 one-dose screen, 48 h (100 = growth as untreated, 0 = no growth, -100 = all killed)
Conditions in all cases: 10 µM unless noted
NCI-H23 lung = test system: NCI-H23 lung
NCI-H226 lung = test system: NCI-H226 lung
NCI-H322M lung = test system: NCI-H322M lung
HOP-62 NSCLC = test system: HOP-62 NSCLC
NCI-H460 lung = test system: NCI-H460 lung
HOP-92 NSCLC = test system: HOP-92 NSCLC
NCI-H522 lung = test system: NCI-H522 lung
A549/ATCC NSCLC = test system: A549/ATCC NSCLC
786-0 renal = test system: 786-0 renal
COLO 205 colon = test system: COLO 205 colon
DU-145 prostate = test system: DU-145 prostate
K-562 leukemia = test system: K-562 leukemia
MALME-3M melanoma = test system: MALME-3M melanoma
MDA-MB-231 breast = test system: MDA-MB-231 breast
RXF 393 renal = test system: RXF 393 renal
SF-268 CNS = test system: SF-268 CNS
SF-295 CNS = test system: SF-295 CNS
SF-539 CNS = test system: SF-539 CNS
UACC-257 melanoma = test system: UACC-257 melanoma
M14 melanoma = test system: M14 melanoma

Measured: growth

O=C(Nc1nc2ccc(S(=O)(=O)Nc3ccc(C4(C(F)(F)F)CC4)cc3)cc2[nH]1)c1cnccn1
active: NCI-H460 lung 8.38% | SF-539 CNS 5.95%
inactive: NCI-H23 lung 43.6% | NCI-H226 lung 54.1% | NCI-H322M lung 46.6% | HOP-62 NSCLC 51.5% | HOP-92 NSCLC 39.3% | NCI-H522 lung 26.9% | A549/ATCC NSCLC 35.1% | 786-0 renal 33.9% | COLO 205 colon 35.1% | DU-145 prostate 30.4% | K-562 leukemia 21.4% | MALME-3M melanoma 37.3% | MDA-MB-231 breast 59.2% | RXF 393 renal 28.6% | SF-268 CNS 34.3% | SF-295 CNS 33.4% | UACC-257 melanoma 48.5% | M14 melanoma 34.7%

Cc1ccc(S(=O)(=O)Nc2ccc(Cl)cc2)cc1
inactive: NCI-H23 lung 91.6% | NCI-H226 lung 96.6% | NCI-H322M lung 94% | HOP-62 NSCLC 98.4% | NCI-H460 lung 105% | HOP-92 NSCLC 86.9% | NCI-H522 lung 104% | A549/ATCC NSCLC 94% | 786-0 renal 100% | COLO 205 colon 111% | DU-145 prostate 118% | K-562 leukemia 97.6% | MALME-3M melanoma 100% | MDA-MB-231 breast 86.6% | RXF 393 renal 103% | SF-268 CNS 107% | SF-295 CNS 91.2% | SF-539 CNS 104% | UACC-257 melanoma 105% | M14 melanoma 103%

Cc1ccc(O)c(C(=O)O)c1
inactive: NCI-H23 lung 100% | NCI-H226 lung 105% | NCI-H322M lung 115% | HOP-62 NSCLC 99.8% | NCI-H460 lung 103% | HOP-92 NSCLC 101% | NCI-H522 lung 99% | A549/ATCC NSCLC 103% | 786-0 renal 104% | COLO 205 colon 120% | DU-145 prostate 114% | K-562 leukemia 98.2% | MALME-3M melanoma 128% | MDA-MB-231 breast 114% | RXF 393 renal 121% | SF-268 CNS 104% | SF-295 CNS 114% | SF-539 CNS 116% | UACC-257 melanoma 108% | M14 melanoma 116%

NC(=O)CN1CCN(c2ccccc2Cl)CC1
inactive: NCI-H23 lung 99.7% | NCI-H226 lung 102% | NCI-H322M lung 94.3% | HOP-62 NSCLC 104% | NCI-H460 lung 111% | HOP-92 NSCLC 103% | NCI-H522 lung 92.3% | A549/ATCC NSCLC 111% | 786-0 renal 91.6% | COLO 205 colon 110% | DU-145 prostate 108% | K-562 leukemia 97.2% | MALME-3M melanoma 104% | MDA-MB-231 breast 102% | RXF 393 renal 112% | SF-268 CNS 106% | SF-295 CNS 97.9% | SF-539 CNS 107% | UACC-257 melanoma 107% | M14 melanoma 102%

NC(=S)N/N=C(/c1ccccc1)c1ccccc1N
inactive: NCI-H23 lung 94.9% | NCI-H226 lung 82.2% | NCI-H322M lung 91.8% | HOP-62 NSCLC 98.5% | NCI-H460 lung 102% | HOP-92 NSCLC 102% | NCI-H522 lung 88.9% | A549/ATCC NSCLC 87.3% | 786-0 renal 101% | COLO 205 colon 108% | DU-145 prostate 94.2% | K-562 leukemia 45.5% | MALME-3M melanoma 93.7% | MDA-MB-231 breast 85.8% | RXF 393 renal 105% | SF-268 CNS 92.9% | SF-295 CNS 82.5% | SF-539 CNS 99.6% | UACC-257 melanoma 54% | M14 melanoma 88.2%

CCOC(=O)N1CCc2c(sc3nc4nc[nH]n4c(=O)c23)C1
inactive: NCI-H23 lung 95% | NCI-H226 lung 82.4% | NCI-H322M lung 109% | HOP-62 NSCLC 86.6% | NCI-H460 lung 109% | HOP-92 NSCLC 93.8% | NCI-H522 lung 85.2% | A549/ATCC NSCLC 100% | 786-0 renal 99.6% | COLO 205 colon 102% | DU-145 prostate 107% | K-562 leukemia 105% | MALME-3M melanoma 102% | MDA-MB-231 breast 99.9% | RXF 393 renal 104% | SF-268 CNS 99.7% | SF-295 CNS 103% | SF-539 CNS 94.6% | UACC-257 melanoma 109% | M14 melanoma 98.4%

Cc1c(C(=O)NO)sc2ncnc(Nc3ccc(NC(=S)Nc4ccccc4)cc3)c12
inactive: NCI-H23 lung 96.5% | NCI-H226 lung 104% | NCI-H322M lung 107% | HOP-62 NSCLC 101% | NCI-H460 lung 102% | HOP-92 NSCLC 115% | NCI-H522 lung 92.1% | A549/ATCC NSCLC 101% | 786-0 renal 99.1% | COLO 205 colon 113% | DU-145 prostate 107% | K-562 leukemia 103% | MALME-3M melanoma 99.5% | MDA-MB-231 breast 95% | RXF 393 renal 104% | SF-268 CNS 98.2% | SF-295 CNS 98.3% | SF-539 CNS 100% | UACC-257 melanoma 99.4% | M14 melanoma 104%
